Data published in PubChem BioAssay (NCI).
The panel holds about 83,000 compounds, 20% with a hit somewhere; the sample as a whole holds those more often.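 For each line, cells grew in 96-well plates with the test compound present at a single concentration for 48 hours.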 The source made the active and inactive calls. The calls were made as follows: active = growth percent below 10; inactive = the rest.

Tests used:
Assay in all cases: NCI-60 one-dose screen, 48 h (100 = growth as untreated, 0 = no growth, -100 = all killed)
Details in all cases: 10 µM unless noted
NCI-H23 lung = test system: NCI-H23 lung
NCI-H322M lung = test system: NCI-H322M lung
HOP-62 NSCLC = test system: HOP-62 NSCLC
NCI-H460 lung = test system: NCI-H460 lung
HOP-92 NSCLC = test system: HOP-92 NSCLC
NCI-H522 lung = test system: NCI-H522 lung
A549/ATCC NSCLC = test system: A549/ATCC NSCLC
786-0 renal = test system: 786-0 renal
COLO 205 colon = test system: COLO 205 colon
DU-145 prostate = test system: DU-145 prostate
K-562 leukemia = test system: K-562 leukemia
MALME-3M melanoma = test system: MALME-3M melanoma
MDA-MB-231 breast = test system: MDA-MB-231 breast
RXF 393 renal = test system: RXF 393 renal
SF-268 CNS = test system: SF-268 CNS
SF-295 CNS = test system: SF-295 CNS
SF-539 CNS = test system: SF-539 CNS
UACC-257 melanoma = test system: UACC-257 melanoma
M14 melanoma = test system: M14 melanoma
HCT-15 colon = test system: HCT-15 colon

Measured: growth

COc1ccc(/C=C2/SC(=O)N(CC(=O)N3CCN(c4cc5c(cc4F)c(=O)c(C(=O)O)cn5C4CC4)CC3)C2=O)cc1
inactive: NCI-H23 lung 100% | NCI-H322M lung 99% | HOP-62 NSCLC 97.6% | NCI-H460 lung 103% | HOP-92 NSCLC 113% | NCI-H522 lung 87.1% | A549/ATCC NSCLC 92.2% | 786-0 renal 97.3% | COLO 205 colon 108% | DU-145 prostate 115% | K-562 leukemia 110% | MALME-3M melanoma 98.5% | MDA-MB-231 breast 103% | RXF 393 renal 117% | SF-268 CNS 101% | SF-295 CNS 101% | SF-539 CNS 91.1% | UACC-257 melanoma 91.9% | M14 melanoma 103% | HCT-15 colon 109%

COC(=O)[C@H](NC(=O)C1(C)CCC[C@]2(C)[C@H]3C[C@H]4C(C(C)C)=C[C@]3(CC[C@@H]12)[C@@H]1C(=O)CCC(=O)[C@@H]14)C(C)C (stereo not given in full)
inactive: NCI-H23 lung 103% | NCI-H322M lung 96.2% | HOP-62 NSCLC 99.8% | NCI-H460 lung 113% | HOP-92 NSCLC 96.8% | NCI-H522 lung 102% | A549/ATCC NSCLC 94.4% | 786-0 renal 102% | COLO 205 colon 110% | DU-145 prostate 106% | K-562 leukemia 96.9% | MALME-3M melanoma 104% | MDA-MB-231 breast 90.8% | RXF 393 renal 105% | SF-268 CNS 96.5% | SF-295 CNS 94.8% | SF-539 CNS 100% | UACC-257 melanoma 104% | M14 melanoma 102% | HCT-15 colon 95.3%

O=C(NCCCN1CCC(N2CCCCC2)CC1)C1=Cc2cc(Br)ccc2OC1
inactive: NCI-H23 lung 56.2% | NCI-H322M lung 69.2% | HOP-62 NSCLC 87.9% | NCI-H460 lung 13.8% | HOP-92 NSCLC 80.7% | NCI-H522 lung 31% | A549/ATCC NSCLC 49.1% | 786-0 renal 53.5% | COLO 205 colon 46.1% | DU-145 prostate 68.7% | K-562 leukemia 14.8% | MALME-3M melanoma 97.9% | MDA-MB-231 breast 17.6% | RXF 393 renal 52.3% | SF-268 CNS 50.2% | SF-539 CNS 87.4% | UACC-257 melanoma 59.8% | M14 melanoma 38.7% | HCT-15 colon 41.1%
active: SF-295 CNS 3.29%

CCCc1c(C)c2sc(=O)[nH]c2[nH]c1=O
inactive: NCI-H23 lung 104% | NCI-H322M lung 111% | HOP-62 NSCLC 107% | NCI-H460 lung 107% | HOP-92 NSCLC 104% | NCI-H522 lung 96% | A549/ATCC NSCLC 103% | 786-0 renal 109% | COLO 205 colon 113% | DU-145 prostate 114% | K-562 leukemia 107% | MALME-3M melanoma 108% | MDA-MB-231 breast 105% | RXF 393 renal 107% | SF-268 CNS 99.6% | SF-295 CNS 108% | SF-539 CNS 96.7% | UACC-257 melanoma 103% | M14 melanoma 108% | HCT-15 colon 103%

CCOc1cc(Cl)c(C(C)NC(=O)c2cccc(OC)c2)cc1OCC (stereo not given)
active: NCI-H23 lung 4.89% | HOP-62 NSCLC -11.2% | HOP-92 NSCLC -46.3% | NCI-H522 lung -76.1% | 786-0 renal -74.9% | COLO 205 colon -84.8% | DU-145 prostate -21.7% | K-562 leukemia -25.7% | MALME-3M melanoma -70.4% | MDA-MB-231 breast -7.72% | RXF 393 renal -95.8% | SF-539 CNS 7.13% | UACC-257 melanoma -70.3% | M14 melanoma -46.4% | HCT-15 colon 3.34%
inactive: NCI-H322M lung 127% | NCI-H460 lung 13.6% | A549/ATCC NSCLC 17.3% | SF-268 CNS 11.3% | SF-295 CNS 111%

COc1ccc2sc(N(Cc3cccnc3)C(=O)c3ccc(C#N)cc3)nc2c1
active: UACC-257 melanoma -46.3%
inactive: NCI-H23 lung 96.3% | NCI-H322M lung 101% | HOP-62 NSCLC 94.4% | NCI-H460 lung 101% | HOP-92 NSCLC 60.7% | NCI-H522 lung 124% | A549/ATCC NSCLC 81.9% | 786-0 renal 69.8% | COLO 205 colon 84% | DU-145 prostate 93.5% | K-562 leukemia 16.4% | MALME-3M melanoma 60.9% | MDA-MB-231 breast 71.5% | RXF 393 renal 92.8% | SF-268 CNS 87.7% | SF-295 CNS 35.6% | SF-539 CNS 70.5% | M14 melanoma 25.4% | HCT-15 colon 66.1%

O=C(CSc1nc2ccccc2c(=O)n1-c1ccccc1)Nc1ccc(C(=O)/C=C/c2ccc(Cl)cc2)cc1
inactive: NCI-H23 lung 93.4% | NCI-H322M lung 101% | HOP-62 NSCLC 107% | NCI-H460 lung 100% | HOP-92 NSCLC 97.1% | NCI-H522 lung 85.3% | A549/ATCC NSCLC 97% | 786-0 renal 102% | COLO 205 colon 108% | DU-145 prostate 109% | K-562 leukemia 90.8% | MALME-3M melanoma 95.5% | MDA-MB-231 breast 93.3% | RXF 393 renal 127% | SF-268 CNS 115% | SF-295 CNS 105% | SF-539 CNS 113% | UACC-257 melanoma 89.6% | M14 melanoma 101% | HCT-15 colon 98.1%

COc1ccc2oc(=O)cc(Cn3cc(Cn4cnc5c4c(=O)n(C)c(=O)n5C)nn3)c2c1
inactive: NCI-H23 lung 101% | NCI-H322M lung 101% | HOP-62 NSCLC 101% | NCI-H460 lung 105% | HOP-92 NSCLC 104% | NCI-H522 lung 98.6% | A549/ATCC NSCLC 103% | 786-0 renal 98% | COLO 205 colon 110% | DU-145 prostate 105% | K-562 leukemia 103% | MALME-3M melanoma 91.5% | MDA-MB-231 breast 98% | RXF 393 renal 120% | SF-268 CNS 100% | SF-295 CNS 102% | SF-539 CNS 94% | UACC-257 melanoma 98% | M14 melanoma 100% | HCT-15 colon 105%
